From PubChem BioAssay AID588790 (National Center for Advancing Translational Sciences (NCATS), 2011)
Out of some 1,200 compounds screened, about 85 (7%) were called active. Entries that show only a call come without a potency. Calls come from the whole dose curve. Only a selection was taken, and actives are over-represented in it overall.

target: Beta-2 adrenergic receptor (Homo sapiens) (UniProt P07550); experiment: qHTS assay of beta-arrestin-biased ligands of beta2-adrenergic receptor: Hit Validation with GloSensor; details: W9-Glo22F cells, GloSensor cAMP luminescence, beta2AR agonism; activation: at 46.1 µM (top of the series)
Procedure, shortened: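 Luminescence measured 10 min after GloSensor reagent addition at room temperature. Preceded by compound pinning onto W9-Glo22F cells that had been cultured overnight at 37 deg C under 5% CO2.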
Potency is the fitted concentration of half-maximal effect.

Chain of Beta-2 adrenergic receptor (Homo sapiens) (P07550 whole entry, looked up): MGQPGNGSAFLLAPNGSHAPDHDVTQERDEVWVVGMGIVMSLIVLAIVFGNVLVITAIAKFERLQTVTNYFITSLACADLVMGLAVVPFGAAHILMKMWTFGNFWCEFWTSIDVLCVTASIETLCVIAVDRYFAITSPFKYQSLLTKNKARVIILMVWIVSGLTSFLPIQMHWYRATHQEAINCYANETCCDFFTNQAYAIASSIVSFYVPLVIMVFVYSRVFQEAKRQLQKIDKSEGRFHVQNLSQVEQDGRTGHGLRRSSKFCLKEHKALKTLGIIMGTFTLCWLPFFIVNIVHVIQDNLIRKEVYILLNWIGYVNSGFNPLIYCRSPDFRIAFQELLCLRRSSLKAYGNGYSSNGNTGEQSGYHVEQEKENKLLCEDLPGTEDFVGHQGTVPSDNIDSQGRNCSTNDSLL

SMILES | Potency
CC(C)CC(=O)NC(=S)Nc1ccc(Cl)cn1 | inactive
CCOC(=O)NC(=S)Nc1ccc(C(C)(C)C)cc1 | inactive
CCCC(=O)NC(=S)Nc1ccc(Cl)cn1 | inactive
O=C(CNC(=O)C(c1ccccc1)c1ccccc1)N/N=C\c1cccc(O)c1 | inactive
CC(c1ccccc1)n1c(-c2ccc(C(C)(C)C)cc2)n[nH]c1=S (centres undefined) | inactive
CCCCCCCCN1C(=O)N(C)C(N(O)C(=O)NC)C1(C)C (centres undefined) | inactive
S=c1nc(-c2ccccc2)[nH]c2ccccc12 | 32.6 µM (active)
CNc1sc(C(=O)c2ccccc2F)c(N)c1-c1nc2ccccc2s1 | 18.4 µM (active)
O=C(O)CC1S/C(=N/N=C2CCCCC2)N(c2ccccc2)C1=O (centres undefined) | inactive
COc1ccccc1NC(=O)COC(=O)c1ccc2ccccc2n1 | inactive
COc1ccc(/C=N/Nc2nncc3ccccc23)c(OC)c1 | inactive
CCc1cc2c(=O)[nH]c(-c3ccccn3)nc2s1 | inactive
CCCOc1ccc(C(=O)Nc2nc(C)c(Cc3ccc4c(c3)OCO4)s2)cc1 | inactive
NC(=S)n1[nH]c(-c2ccc([N+](=O)[O-])cc2)c(N=Nc2ccc(Cl)cc2)c1=O | inactive
CCC(NC(C)C)C(O)c1ccc(O)c(O)c1 (centres undefined) | 0.0065 µM (active)
Cc1ccc2cccc(SCC(=O)Nc3ccc(F)cc3)c2n1 | inactive
O=C(Oc1c(Cl)cc(Cl)c2cccnc12)c1ccco1 | inactive
COC(=O)c1scc(C)c1S(=O)(=O)Nc1ccc(C)cc1 | inactive
COc1cc(/C(C)=N/NC(=S)NC(C)C)cc(OC)c1OC | 18.4 µM (active)
Clc1cccc(Cl)c1C1Nc2cccc3cccc(c23)N1 | inactive
COc1cccc([C@@H]2Oc3ccc(Br)cc3C(=O)[C@H]2OC(=O)NC2CCCC2)c1 | inactive
C/C(=N\NC(=S)NC(C)C)c1ccccc1OC(F)F | inactive
CCCC(=O)N(c1ccc(F)cc1)C1C=CS(=O)(=O)C1 (centres undefined) | inactive

SMILES | Potency
O=C(c1ccccc1)c1ccc2nc(-c3ccco3)c(-c3ccco3)nc2c1 | 32.6 µM (active)
Cc1cc(C(=O)CN2C(=O)NC3(CCCc4ccccc43)C2=O)c(C)n1C (centres undefined) | inactive
C=C(C)CNC(=S)N/N=C/c1ccco1 | inactive
CCCCCOCC1CC(C/C(C)=N/NC(N)=S)C(=O)O1 (centres undefined) | inactive
Cc1ccc(NC(=S)NC(NC(=O)c2ccccc2)C(Cl)(Cl)Cl)c(C)c1 (centres undefined) | inactive
CCc1cc(C(=O)N(CC(C)C)c2c(N)n(Cc3ccccc3)c(=O)[nH]c2=O)sc1C | inactive
C/C(=N/NC(=O)c1ccoc1C)c1ccc(NC(=O)C2CCCC2)cc1 | inactive
Clc1ccc(OCc2nc(-c3ccccn3)n[nH]2)cc1 | inactive
N#CC1=C(N)OC2=C(CC/C2=C\c2ccccc2)C1c1ccccc1 (centres undefined) | inactive
Cc1ccc(NC(=S)NC(NC(=O)c2ccco2)C(Cl)(Cl)Cl)cc1 (centres undefined) | inactive
CCCc1cc(SCC(=O)Nc2c(C)n(C)n(-c3ccccc3)c2=O)n2c(nc3ccccc32)c1C#N | inactive
CCOC(=O)c1c(C)nc2c(c1-c1ccccc1)C(=O)CC(C)(C)C2 | inactive
O=C(CC(=O)Nc1cccc(F)c1)Nc1cccc(F)c1 | inactive
CCOc1ccc(/C(CCC(=O)O)=N/NC(=S)NC(C)C)cc1 | inactive
O=C(/C=C/c1ccc(F)cc1)NC(=S)N1CCN(Cc2ccccc2)CC1 | inactive
COc1ccc(C(=O)C2CCCN(Cc3cnc(N4CCCC4)s3)C2)cc1OC (centres undefined) | inactive
C/C(=N\NC(=S)NC(C)C)c1ccccc1 | inactive
S=C(Nc1ccccc1)Nc1nc2ccccc2n1CCOc1ccc(Br)cc1 | inactive
N#C/C(=C\c1ccc(Cl)cc1)c1nc2ccccc2o1 | inactive
O=c1[nH]c(CSc2cccc[n+]2[O-])nc2ccccc12 | inactive
CCN(CC)C(=O)CN(c1cccc(OC)c1)S(=O)(=O)c1ccc(C)cc1 | inactive
CN(C)S(=O)(=O)c1cccc(NC(=S)N/N=C/c2ccco2)c1 | inactive
O=C(Oc1ccc(Cl)c2cccnc12)c1ccco1 | inactive

SMILES | Potency
O=C(NC1CCCCC1)N(Cc1cc2cc3c(cc2[nH]c1=O)OCCO3)CC1CCCO1 (centres undefined) | inactive
CCc1cc2c(SCC(=O)Nc3ccc(Cl)cn3)ncnc2s1 | inactive
Cc1ccc2c(c1)[C@H]1[C@H](CO2)[C@H](c2ccccc2)[C@]2(C)C(=O)Nc3ccccc3C(=O)N12 | inactive
CC1=NN(C(N)=S)C(=O)C1N=Nc1ccccc1 (centres undefined) | 18.4 µM (active)
O=C(CNC(=O)c1ccccc1F)Nc1ccc2c(c1)OCO2 | inactive
O=C1c2ccccc2[C@@H]2C[C@@H](O)[C@H](Nc3cccc4ccccc34)CCN12 | inactive
C=CCNC(=S)N/N=C(\C)c1cccnc1 | inactive
Fc1ccccc1/C=N/n1cc(-c2ccccc2)[nH]c1=S | inactive
C[C@H](C(=O)CC(=O)OC(C)(C)C)[C@H](O)c1ccccc1 | inactive
Cc1nc2ccccc2c(=O)n1N | inactive
COc1ccc(CNc2nc(SCC(=O)NCc3ccco3)nc3ccccc23)cc1 | inactive
O=C(COc1ccc2ccccc2c1)Nc1ccc(Br)cc1C(=O)O | inactive
S=c1ccc2ccccc2[nH]1 | inactive
Cc1ccc2cccc(SCC(=O)NCC#N)c2n1 | inactive
O=C1c2ccccc2-c2onc3ccc(Oc4ccccc4)c1c23 | 13 µM (active)
CCNC(=S)N/N=C/c1cccs1 | 5.8 µM (active)
COc1ccc(-c2cc(C(F)(F)F)nc(SCC(=O)NCc3ccco3)n2)cc1OC | 13 µM (active)
Cc1cc(N2Cc3ccccc3C2)ccc1C=O | inactive
COC(=O)CSc1ccc2nnc(-c3ccc(OC)c(OC)c3)n2n1 | 25.9 µM (active)
CN(c1ccccc1)S(=O)(=O)c1ccc(C(=O)Nc2nccs2)cc1 | inactive
N#C/C(=C\c1ccncc1)c1nc2ccccc2o1 | inactive
CC(CCc1ccccc1)NCC(O)c1cccc([N+](=O)[O-])c1 (centres undefined) | 0.0206 µM (active)
Cc1ccc(C(=O)N/C(=C\c2ccco2)C(=O)NCCc2c[nH]c3ccccc23)cc1 | inactive

SMILES | Potency
Cn1c(/C=C/c2ccc([N+](=O)[O-])o2)nc2ccccc2c1=O | inactive
CCNc1nc(NCC)nc(N/N=C/c2ccc(N(C)C)cc2)n1 | inactive
CCOC(=O)N1C/C(=C\c2ccccc2)C(=O)/C(=C/c2ccccc2)C1 | inactive
Cc1ccc(Nc2nc(CSc3nnc(-c4ccccc4C)n3C)cs2)cc1 | inactive
CCC(C(=O)Nc1cc(C)nn1-c1nc(C)cc(C)n1)c1ccccc1 (centres undefined) | 18.4 µM (active)
S=c1nc(-c2ccccc2)[nH]c2ccc(Br)cc12 | inactive
CC(C)OC(=O)c1cn(-c2ccccc2)nc1-c1ccco1 | 23.1 µM (active)
CC1=C(C)/C(=N\OS(=O)(=O)c2ccc(C)cc2)C=CC1=O | inactive
c1coc(CNc2nc3nonc3nc2NCc2ccco2)c1 | inactive
OCc1ccnc2c(O)cccc12 | 25.9 µM (active)
CC(=O)c1cccc(CN2CCN(CCC(C)C)C(CCO)C2)c1 (centres undefined) | inactive
COc1ccc(NC(=S)Nc2cccc(C)n2)cc1 | inactive
C=CCn1c(CSc2nc3ccccc3s2)n[nH]c1=S | 25.9 µM (active)
S=C(Nc1nc2c(s1)CCCC2)NC1CC1 | inactive
O=C(CC(c1ccco1)S(=O)(=O)c1ccccc1)c1ccccc1 (centres undefined) | inactive
COCC(=O)Nc1c(C(=O)Nc2ccc3c(c2)OCCO3)oc2ccccc12 | inactive
O=C(NCc1ccco1)c1cccn2c(=O)c3c4c(sc3nc12)CCCC4 | inactive
O=C(N/N=C/c1ccccc1OC(=O)c1ccc2c(c1)OCO2)c1ccccc1 | inactive
COc1ccc(NC(=S)NC(=O)c2ccc3c(c2)OCCO3)cc1 | inactive
Cc1cc(-c2n[nH]c(=S)n2/N=C/C(Cl)=C/c2ccccc2)n[nH]1 | 36.6 µM (active)
CNC(=S)N/N=C/C1=CCC2CC1C2(C)C (centres undefined) | inactive
NS(=O)(=O)c1ccc(CCNC(=O)CSc2ccc(Cl)cc2)cc1 | inactive
COc1cccc(/C=N/Nc2nc(-c3cccnc3)nc3ccccc23)c1 | inactive

SMILES | Potency
CCOC(=O)C1(O)CC(C)=NN1C(=O)c1cccc(Cl)c1 (centres undefined) | inactive
Cc1ccc(/C(=N/Nc2ncnc3ccccc23)C(=O)O)cc1 | inactive
COc1cc2c(cc1OC)C(c1cc3ccccc3oc1=O)=NC(C)(C)C2 | 23.1 µM (active)
O=c1c2cn[nH]c2nc(SCc2ccccc2F)n1-c1ccc(Br)cc1 | inactive
S=c1[nH]nc(-c2ccccc2)n1C1C=CCCC1 (centres undefined) | inactive
Cc1cccc(N=C2NC(=O)/C(=C/c3cccs3)S2)c1 | 1.03 µM (active)
CCC(Sc1nc(C)cc(=O)[nH]1)C(=O)Nc1nc2c(s1)CCCC2 (centres undefined) | inactive
CCN1CCN(C(=S)NC(=O)c2cccc(Br)c2)CC1 | inactive
Fc1ccccc1/C=N/Nc1ncnc2ccccc12 | inactive
C/C(=N\NC(=O)c1c[nH]c2ccccc12)c1ccc(C)s1 | inactive
COc1ccccc1N=NC1C(=O)N(C(N)=S)N=C1C (centres undefined) | inactive
CCCN(CC(=O)Nc1ccc(Cl)cc1Cl)C(=O)/C=C/c1ccco1 | inactive
C/C(=N\NC(=S)NC1CCCCC1)c1ccc(C)o1 | inactive
NC(=S)N/N=C/c1ncc(C(F)(F)F)cc1Cl | inactive
COc1ccc(/C=C/c2ccc3cccc(O)c3n2)c(OC)c1OC | inactive
NC(=S)N/N=C/c1ccc(-c2cccc([N+](=O)[O-])c2)o1 | 20.6 µM (active)
C/C(=N\NC(=S)NC1CCCCC1)c1ccc(O)cc1 | 6.51 µM (active)
CCC(NC(C)C)C(O)c1ccc(O)c2[nH]c(=O)ccc12 (centres undefined) | 0.0058 µM (active)
O=C(Nc1ccccc1)N1CCCC(c2nc(-c3cccs3)no2)C1 (centres undefined) | inactive
COc1cnc(-c2ccccn2)nc1Sc1ccccc1Cl | inactive
CCOC(=O)C1=CN(Cc2cccc(-c3cccnc3)c2)S(=O)(=O)N(CC)C1C (centres undefined) | inactive
C/C(=N\NC(=S)NC1CCCCC1)c1cccs1 | inactive
